High-throughput results deposited in PubChem by several laboratories.
eIF4H FP inh = inhibitors of RNA binding by human eIF4H | Q15056 | eIF4H fluorescence polarization binding assay | inhibition, % at 35 µM | 290,000 tested, 0.94% active | AID 2012;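 further: calls also rest on retests at 20 µM and on dose response follow-up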
MLLE-PAM2 inh = blocks PAM2 peptide binding to the PABP1 MLLE domain; GST-MLLE / FITC-PAM2 fluorescence polarization; inhibition, % at 20 µM; AID 588489; 360,000 tested, 0.36% active; in the data active means inhibition above about 35%, passing the limit was not always enough;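 further: plate controls were DMSO wells with GST-MLLE for no effect and wells lacking GST-MLLE protein for full effect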
Target sequence (P11940 whole entry, looked up, the tested form may be a part): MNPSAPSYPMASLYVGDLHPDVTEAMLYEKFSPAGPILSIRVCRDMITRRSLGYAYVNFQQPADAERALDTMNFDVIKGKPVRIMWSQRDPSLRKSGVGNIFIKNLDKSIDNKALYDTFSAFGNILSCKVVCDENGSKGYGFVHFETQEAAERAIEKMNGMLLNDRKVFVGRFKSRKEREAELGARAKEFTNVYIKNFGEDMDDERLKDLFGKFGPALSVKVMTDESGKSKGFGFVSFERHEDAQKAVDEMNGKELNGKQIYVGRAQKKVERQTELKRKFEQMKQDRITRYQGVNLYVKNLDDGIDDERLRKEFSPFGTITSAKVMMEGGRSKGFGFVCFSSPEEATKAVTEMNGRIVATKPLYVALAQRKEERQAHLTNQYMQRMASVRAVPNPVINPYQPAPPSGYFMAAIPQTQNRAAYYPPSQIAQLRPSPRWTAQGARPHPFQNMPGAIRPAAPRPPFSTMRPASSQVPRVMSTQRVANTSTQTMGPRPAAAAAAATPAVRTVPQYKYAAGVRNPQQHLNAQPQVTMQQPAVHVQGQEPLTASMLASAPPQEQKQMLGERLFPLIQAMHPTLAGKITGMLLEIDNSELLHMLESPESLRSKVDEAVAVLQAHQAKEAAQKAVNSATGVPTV
EBV gp42 block = blocks Epstein-Barr virus glycoprotein 42 binding | Q1HVG2 | Fluorescence polarization binding assay, mP read-out | inhibition, % (tested at 21.74 µM) | 220,000 tested, 0.42% active | AID 1085; in the data active means inhibition above about 50%
MEX-5 binding = C. elegans MEX-5 TCR-2 RNA binding activity | MEX-5/FITC-TCR2 RNA binding, fluorescence polarization; hits give low values | Q9XUB2 | 300,000 tested, 0.38% active | activity score (negative = inhibition of binding), % at 10 µM;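 active means inhibition past about -25% in most replicates, and total fluorescence under double the plate's negative control median, limit read from the data; inconclusive means replicates evenly split on the limit, or fluorescence at least double controls; inactive means too little inhibition in most replicates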;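 further: 0% = DMSO and -100% = 5 µM competing unlabeled TCR2 RNA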
PABP FP inh = blocks human PABP binding to poly(A) RNA; P11940; fluorescence polarization; calls only at 35 µM; 290,000 tested, 1% active; AID 2014;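 further: calls also rest on retests at 20 µM and on dose response follow-up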
Active calls of the source: *; ! = a repeat was not active. The list is not random: actives were taken first. Their share in the collection is about 1.8%. Unless noted, how the calls were made is not given here.

`CC1Cc2ccccc2N1C(=O)CN1CCC(n2nnc3cc(C(F)(F)F)ccc32)CC1` (stereo not drawn) gave eIF4H FP inh 1.5, MLLE-PAM2 inh 0.5, EBV gp42 block 99.8*, MEX-5 binding 1.8 and PABP FP inh inactive.
For CC(=O)NC(Cc1c[nH]c2ccccc12)C(=O)NCc1ccco1 (stereo not drawn) the results were eIF4H FP inh -6.1, MLLE-PAM2 inh -3.9, MEX-5 binding -2.6 and PABP FP inh inactive.
Screening COC1OCC(O)C(NC(=O)N(C)N=O)C1O (stereo not drawn) returned MLLE-PAM2 inh -10.9.
Screening Clc1ccc2oc(-c3ccccn3)nc2c1 returned eIF4H FP inh 16.1*, MLLE-PAM2 inh -24.3, EBV gp42 block -25.2, MEX-5 binding 0.5 and PABP FP inh active.
Screening CC[C@]1(C(=O)OC)[C@H]2C(=O)N(Cc3ccccc3)C(=O)[C@H]2[C@H]2CN=C(SCC(=O)c3ccccc3)N21 returned MLLE-PAM2 inh 37.8*.
For CC1([N+](=O)[O-])COC(c2cccc3ccccc23)OC1 (stereo not drawn) the results were MLLE-PAM2 inh 13.4.
`O=C(/C=C\N1CCOCC1)c1ccc(Br)cc1` gave eIF4H FP inh -0.9, MLLE-PAM2 inh -1.2, MEX-5 binding -2.3 and PABP FP inh inactive.
For Clc1ccccc1Nc1nc(NCC2CC2)nc2ccsc12 the results were MLLE-PAM2 inh 18.9.
For CCOC(=O)C1=NN(c2ccccc2)C2C(=O)N(c3ccccc3OC)C(=O)C12 (stereo not drawn) the results were eIF4H FP inh -7.3, MLLE-PAM2 inh 1.4, EBV gp42 block 3.1, MEX-5 binding -2.0 and PABP FP inh inactive.
For FC(F)(F)Oc1ccccc1C(c1nnnn1-c1ccc2c(c1)OCCO2)N1CCN(C/C=C/c2ccccc2)CC1 (stereo not drawn) the results were MLLE-PAM2 inh -0.3.
Screening Cc1nc(SCC(=O)O)c(C#N)c2c1CCCC2 returned eIF4H FP inh 108.2*, MLLE-PAM2 inh -28.9, EBV gp42 block -13.2, MEX-5 binding -1.3 and PABP FP inh active.
`CCCCNC(=O)C1(C)CCCCN1C(=O)c1cc2ccccc2s1` (stereo not drawn) gave MLLE-PAM2 inh 3.3.
Cc1c(NC(=S)NC(=O)c2cccc3ccccc23)cccc1C(=O)O was read as eIF4H FP inh -9.6, MLLE-PAM2 inh 43.9*, MEX-5 binding -1.0 and PABP FP inh inactive.
`COCCOC(=O)N1CCCCC1c1cc(C(=O)Nc2cccc3c2CCCC3)no1` (stereo not drawn) gave MLLE-PAM2 inh 7.5.
`CC1(C(=O)Nc2ccc3c(c2)OCCO3)CCN1C(=O)c1ccco1` (stereo not drawn) gave MLLE-PAM2 inh 3.5.
`NC(c1csc(Nc2cc(NCCCO)ncn2)n1)c1ccccc1Cl` (stereo not drawn) gave MLLE-PAM2 inh 11.6.
`CC(C)n1[nH]c2ccccc2c1=O` gave MLLE-PAM2 inh -2.0.
`CC(C)(C)OC(=O)C(Cc1ccc(OC(C)(C)C)cc1)NC(=O)CNC(=O)CNC(=O)OCc1ccccc1` (stereo not drawn) gave eIF4H FP inh active, MLLE-PAM2 inh 10.8, EBV gp42 block -9.1, MEX-5 binding 0.3 and PABP FP inh inactive.
`CNC(=S)N/N=C1\C(=O)c2cccc3cccc1c23` gave eIF4H FP inh 38.9, MLLE-PAM2 inh 28.6, EBV gp42 block 18.8, MEX-5 binding -2.1 and PABP FP inh inactive.
N=c1c(C(=O)NCC2CCCO2)cc2c(=O)n3ccccc3nc2n1Cc1ccccc1Cl (stereo not drawn) was read as eIF4H FP inh -9.3, MLLE-PAM2 inh -10.3, MEX-5 binding -45.6* and PABP FP inh inactive.
CC(C)S(=O)(=O)NC(=O)C1(C)CCN1C(=O)Cc1ccccc1 (stereo not drawn) was read as MLLE-PAM2 inh 3.8.
For CC(=O)Nc1ccc(C(=O)N2CCCC(c3cc(C(=O)NCc4cccnc4)no3)C2)cc1 (stereo not drawn) the results were MLLE-PAM2 inh 3.8.
Cc1cccn2c(=O)c3cc(C(=O)NCc4ccco4)c(=N)n(CCOCCO)c3nc12 was read as MLLE-PAM2 inh 58.4*, EBV gp42 block 74.7* and MEX-5 binding -7.6.
COc1ccc(-c2c(C#N)c(N)nc3sc(C(=O)c4ccc(C)cc4)c(N)c23)cc1 was read as eIF4H FP inh -15.5, MLLE-PAM2 inh -14.3, EBV gp42 block 74.6*, MEX-5 binding -10.2 and PABP FP inh inactive.
For CCOC(=O)C1CCCN(C(=O)c2ccccc2SCCOC)C1 (stereo not drawn) the results were eIF4H FP inh 8.4, MLLE-PAM2 inh 40.3*, EBV gp42 block -5.6, MEX-5 binding -0.7 and PABP FP inh inactive.
Screening Cc1nc(NC(=S)NC(=O)c2ccco2)sc1C(=O)N(C)C returned eIF4H FP inh -3.8, MLLE-PAM2 inh 41.3*, MEX-5 binding 0.8 and PABP FP inh inactive.
Screening O=S(=O)(NC(=S)NC1CCCCC1)c1ccc(Cl)cc1 returned eIF4H FP inh 0.0, MLLE-PAM2 inh 27.0, EBV gp42 block -14.8, MEX-5 binding 0.2 and PABP FP inh inactive.
`CC(C)N1CC2=C(OC(N)=C(C#N)C2c2cccnc2)/C(=C/c2cccnc2)C1` (stereo not drawn) gave eIF4H FP inh 88.4*, MLLE-PAM2 inh 26.1, EBV gp42 block 20.1 and PABP FP inh active.
For O=C(COc1ccc(C(=S)N2CCOCC2)cc1Cl)Nc1ccccc1Cl the results were eIF4H FP inh 8.9, MLLE-PAM2 inh 40.6*, EBV gp42 block -17.8, MEX-5 binding -0.1 and PABP FP inh inactive.
Screening CC(C)C(c1nnnn1Cc1ccccc1)N(CCCO)Cc1cc2cc3c(cc2[nH]c1=O)OCO3 (stereo not drawn) returned eIF4H FP inh 111.1*, MLLE-PAM2 inh 27.6, EBV gp42 block 4.8, MEX-5 binding -1.2 and PABP FP inh active.
For O=S(=O)(NCCCCNS(=O)(=O)c1ccc(F)cc1)c1ccc(F)cc1 the results were MLLE-PAM2 inh 13.4 and MEX-5 binding -0.5.
For COc1ccc(-c2csc(NC(=O)C3CC(=O)N(c4ccc5c(c4)OCCO5)C3)n2)cc1 (stereo not drawn) the results were eIF4H FP inh 38.2, MLLE-PAM2 inh 1.0, EBV gp42 block -40.5, MEX-5 binding 1.5 and PABP FP inh inactive.
For O=C(N/N=C/c1ccco1)c1cccc(NC(=O)c2cccc(Cl)c2)c1 the results were eIF4H FP inh -11.7, MLLE-PAM2 inh -11.8, MEX-5 binding -0.6 and PABP FP inh inactive.
Screening CC1CCN(c2ccccc2NC(=S)NC(=O)C(C)(C)C)CC1 returned eIF4H FP inh -5.3, MLLE-PAM2 inh 38.8*, EBV gp42 block 6.6, MEX-5 binding -1.3 and PABP FP inh inactive.
Screening CCN1C(=O)/C(=C2\SC(=S)N(c3c(C)n(C)n(-c4ccccc4)c3=O)C2=O)c2ccccc21 returned eIF4H FP inh 0.1, MLLE-PAM2 inh 44.2*, EBV gp42 block -13.4, MEX-5 binding 2.2 and PABP FP inh inactive.
